SMILES strings stand for the structures. The campaign covered roughly 360,000 compounds. About 3,700 (1%) were called active. Rule as the data show it: active = activation above about 30%; inactive = the rest. The list comes from a sample in which actives are over-represented; it also holds similar structures and randomly drawn compounds.

Sequence of D(1A) dopamine receptor (Homo sapiens) (P21728 whole entry, looked up): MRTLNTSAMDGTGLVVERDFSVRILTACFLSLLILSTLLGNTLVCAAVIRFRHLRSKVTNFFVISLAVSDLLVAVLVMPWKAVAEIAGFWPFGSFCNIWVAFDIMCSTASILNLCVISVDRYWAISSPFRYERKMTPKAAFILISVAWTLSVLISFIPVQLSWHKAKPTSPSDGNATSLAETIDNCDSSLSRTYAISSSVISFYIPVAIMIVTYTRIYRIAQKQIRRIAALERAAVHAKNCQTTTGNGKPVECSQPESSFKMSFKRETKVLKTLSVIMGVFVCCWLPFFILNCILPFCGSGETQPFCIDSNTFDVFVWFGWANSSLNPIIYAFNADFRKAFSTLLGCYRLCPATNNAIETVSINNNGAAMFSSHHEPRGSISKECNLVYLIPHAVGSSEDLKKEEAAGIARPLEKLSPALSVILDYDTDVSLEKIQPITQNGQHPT

The target of the test is D(1A) dopamine receptor (Homo sapiens) (UniProt P21728). Kind of test: Allosteric Agonists of the Human D1 Dopamine Receptor: qHTS. Also: 0% is about no effect. Particulars: HEK293 T-REx D1 cells, calcium flux, agonist mode; at 2 µM; active compounds read high. A digest of the protocol:
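Tetracycline-induced HEK293 TREx D1 cells, force-coupled to calcium signalling, were dye-loaded with a no-wash calcium kit. Compound was pin-added after a 10 s baseline. Fluorescence was read kinetically at 1 cycle/s for 180 s, with calcium rises flagged as agonism.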
On the technique in general: In qHTS, concentration-response curves come from the screen itself.
For the compound `O=C(NCC(c1ccc2c(c1)OCO2)N1CCN(c2ccccc2)CC1)C(=O)Nc1ccccc1F` (centres undefined), the activation was 1.27% (inactive). As to `CCc1ccc2nc(N(CCCN(C)C)C(=O)c3ccc4c(c3)OCCO4)sc2c1`, the activation is 53.9% (active). For the compound `CCOc1ccc(CNC(=O)c2ccc3c(c2)nnn3C2CCCC2)cc1`, the activation was 1.9% (inactive).

As for `c1ccc2c(c1)C(=NC1CCCCC1)NC2=NC1CCCCC1`, the activation was 30.7% (active). Consider `COc1ccc(C(=O)NNC(=S)NC(=O)c2ccccc2)cc1`, for which the activation is 84.2% (active). In the case of `COc1cc(C(=O)NCc2ccc(-n3cccc3)cc2)cc(OC)c1OC`, the activation is 4.24% (inactive). Then `CCN(Cc1ccccc1)C(=O)Cc1ccc(OC)c(S(=O)(=O)N2CCOCC2)c1`, with 3.33% (inactive).

Consider `Cc1cccc(NC(=S)NCCc2ccc(F)cc2)c1C`, for which the activation was 0.43% (inactive). Regarding `O=C(CCc1cn(Cc2ccc(F)cc2)c2ccccc12)NC1CCCCC1`, the activation was 4.91% (inactive). As for `CCCS(=O)(=O)c1ncc(Cl)c(C(=O)Nc2scc(-c3ccccc3)c2C(=O)OCC)n1`, the activation is 5.24% (inactive).

For `Cc1ccc(C)c(N2CCN(CCCNC(=O)Nc3ccc(Cl)cc3)CC2)c1`, the activation is 65.5% (active).

For the compound `COc1cc(OC)c(NC(=O)c2cc(S(=O)(=O)N3CCCC3)cn2C)cc1Cl`, the activation was 0.318% (inactive). Then `COc1ccc(CCNCc2c(C(=O)O)c(C)n(Cc3cccc(C)c3)c2C)cc1OC`, with 1.85% (inactive). `COC(=O)c1sc(-c2ccc(C(C)(C)C)cc2)cc1NC(=O)/C=C/C(=O)O`: the activation was 33% (active). Then `Cc1cccc(NC(=O)Cn2c(C(F)(F)F)nc3ccccc32)c1C`, with 2.74% (inactive); and `O=C(c1ccc2c(c1)N(Cc1ccccc1)C(=O)c1ccccc1S2(=O)=O)N1CCCC1`, with 0.455% (inactive); and `CCn1cc(C(=O)NCc2ccc(C)cc2)c(=O)c2cc(S(=O)(=O)N3CCc4ccccc4C3)ccc21`, with -1.37% (inactive).

With `CCN(CC)c1nn2c(=O)c(C(=O)NCCc3ccccc3)cnc2s1`, the activation was -0.903% (inactive).

On to `CCOC(=O)/C(C#N)=C/c1ccc(N2CCN(Cc3ccccc3)CC2)cc1`, for which the activation is 46.5% (active).

In the case of `CCc1ccccc1NC(=O)Cn1c(=O)n(CC2CCC(C(=O)NCCc3ccccc3)CC2)c(=O)c2ccccc21` (centres undefined), the activation is -1.58% (inactive). With `C=CCOc1ccc(/C=C/C(=O)OCC(=O)NC(C)c2ccc(F)cc2)cc1` (centres undefined), the activation was 7.04% (inactive). Then `COc1cc(CNCc2cccs2)cc(Br)c1OC`, with 2.66% (inactive); and `CN(Cc1ccccc1)C(=O)CCS(=O)(=O)c1cc(Br)cc2c1N(C(=O)C1CC1)CC2`, with 0.148% (inactive); and `COc1ccc(-c2nc3nc(C)cc(C)n3c2Nc2c(C)cccc2C)cc1`, with 7.65% (inactive). As for `Cc1ccc2ccc3c(c2n1)NS(=O)(=O)c1ccccc1-3`, the activation is -0.466% (inactive).

`COc1ccccc1N1CCN(C(CNC(=O)C(=O)NCc2ccc(C)cc2)c2cccnc2)CC1` (centres undefined): the activation is 3.64% (inactive).

As for `CSc1ccc(C2C(C(=O)Nc3ccccc3)=C(C)Nc3nc4ccccc4n32)cc1` (centres undefined), the activation is -0.673% (inactive). Consider `COc1cccc(CNC(=O)CCc2nc(-c3ccc(C)cc3)no2)c1`, for which the activation was 3.85% (inactive). For the compound `O=C(Nc1ccc(F)cc1F)c1cnn(-c2ccc(F)cc2)c1-n1cccc1`, the activation is 2.54% (inactive). Turning to `Cc1cc(OCCN2CCCC2)ccc1C(C)C`, the activation was 2.99% (inactive). For `CCOc1ccc(CNC(=O)c2cc(=O)[nH]c3ccc(S(=O)(=O)N4CCCCC4)cc23)cc1`, the activation is -3.81% (inactive). For the compound `COc1cc(OC)c(OC)cc1/C=C/c1nc2cc3ccccc3cc2c(=O)n1-c1ccc(F)c(Cl)c1`, the activation is 0.411% (inactive). Then `COc1ccc(-c2nc3sc(CCNC(=O)C(C)(C)C)c(C)n3n2)cc1`, with 3.98% (inactive); and `CCCn1c2ccccc2c2cnn(CC(=O)N(C)c3ccccc3CC)c(=O)c21`, with 0.732% (inactive).

Consider `Cc1ccc(C(=O)N/C(=C/c2ccco2)C(=O)NCCc2c[nH]c3ccccc23)cc1C`, for which the activation is 2.88% (inactive).

With `Cc1cccc(NC(=O)c2cccc(C(=O)Nc3cccc(C)c3C)n2)c1C`, the activation was 2.25% (inactive).

`CCOc1ccc2nc(N3CCCC(C(=O)Nc4cc(C)ccc4C)C3)sc2c1` (centres undefined): the activation was -0.891% (inactive). For `CCOc1ccc(S(=O)(=O)c2cn(Cc3ccccc3)c3ccc(OCC)cc3c2=O)cc1`, the activation was 1.46% (inactive). Then `Cc1ccc(O)c(/C=N/NC(=O)COc2ccc3c(C)cc(=O)oc3c2)c1`, with 3.75% (inactive); and `Cn1c(COc2ccccc2C(C)(C)C)nc2ccccc21`, with 19.9% (inactive); and `Cc1ccc(CNC(=O)c2cccc3c2C(=O)c2ccc(N4CCC(C)CC4)cc2S3(=O)=O)cc1`, with 179% (active). As for `CSC1=NCCN1C(=O)Cc1cccc2ccccc12`, the activation is 1.65% (inactive). Regarding `Cc1ccc(Cl)cc1N1CCN(C(=O)c2cccc3c(=O)c(C)c(-c4ccccc4)oc23)CC1`, the activation is 34.3% (active). As for `Cc1ccc(O)c(NC(=O)c2cc(-c3ccc(F)cc3)no2)c1`, the activation is -1.3% (inactive).

For `CCOC(=O)c1ccc(NC(=O)CSc2nc3c([nH]c4ccccc43)c(=O)n2C)cc1`, the activation is 0.658% (inactive). With `COc1ccc(C(=O)NC(=S)N2CCNC(=O)C2CC(=O)OC(C)C)cc1` (centres undefined), the activation was 2.67% (inactive). For the compound `CC(C)NC(=O)c1nn(-c2ccccc2F)nc1CO`, the activation was 1.01% (inactive).

As for `COc1cccc(C(=O)c2sc3nc(-c4ccccc4)cc(C(F)(F)F)c3c2N)c1`, the activation is 171% (active). Regarding `COC(=O)c1cc(S(=O)(=O)NCC2CCN(Cc3ccc(Cl)cc3)CC2)cn1C`, the activation is 35.7% (active). Turning to `Cc1cc(C)c(/C=C2\C(=O)Nc3ccccc32)[nH]1`, the activation was 92.6% (active). With `COc1ccc(N2CCN(C(=O)CSCc3nc(-c4ccccc4Cl)oc3C)CC2)cc1`, the activation is 7.67% (inactive).

Regarding `CCN(CC)c1ccc2cc(C(N)=O)/c(=N\NC(=O)c3ccncc3)oc2c1`, the activation is 68.8% (active). For `CCOC(=O)c1c(C)oc2ccc(N(C(=O)c3ccncc3)S(=O)(=O)c3ccc(CC)cc3)cc12`, the activation is 2.86% (inactive). As to `CCOc1ccc(CNC(=O)c2ccc(CS(=O)c3ccccc3)o2)cc1` (centres undefined), the activation was 0.22% (inactive). For `O=C(CCCN1CCc2[nH]c3ccc(F)cc3c2C1)c1ccc(F)cc1`, the activation was 56.3% (active). Then `O=C(Cn1cnc2c(oc3ccccc32)c1=O)Nc1ccc(OC(F)(F)F)cc1`, with 26.6% (inactive). On to `O=C(c1cc(COc2ccc(F)cc2F)on1)N1CCOCC1`, for which the activation is 2.85% (inactive). Turning to `CC1CCN(S(=O)(=O)c2ccc3c(c2)N(CC(=O)NCCc2ccccc2)C(=O)CO3)CC1`, the activation was 1.33% (inactive). `Cc1ccc(C2(C)NC(=O)N(CC(=O)Nc3ccccc3C(=O)N3CCCCC3)C2=O)cc1` (centres undefined): the activation was 10.7% (inactive). Take `COc1cccc(/C=C/C(=O)OCC(=O)N2CCCc3ccccc32)c1`: the activation is 9.89% (inactive). Take `CCC(C(=O)Nc1cccc(Cl)c1C)n1nc(-c2ccc(C)cc2)ccc1=O` (centres undefined): the activation was 1.44% (inactive). Regarding `CCOc1ccccc1CNC(=O)c1cnc2c(-c3ccc(OCC)c(OCC)c3)c(C)nn2c1C`, the activation is 1.83% (inactive).

Take `CC(C)CCN(C(=O)Nc1ccc(Cl)c(Cl)c1)C(C)c1cccs1` (centres undefined): the activation was 23.8% (inactive). Take `CCc1cccc(NC(=O)CN(c2ccc(C)c(C)c2)S(=O)(=O)c2ccsc2C(=O)OC)c1`: the activation is 3.48% (inactive). Then `CCOC(=O)c1c(C)[nH]c(CCC(=O)NCCCN2CCN(c3cc(C)ccc3C)CC2)c1C`, with 22.5% (inactive); and `COc1cccc(Cn2c(SCc3ccc(C(=O)N4CCCCC4)cc3)nc3ccncc32)c1`, with -0.712% (inactive).

For the compound `Cc1ccc(C)c(N2CCN(Cc3nnc(-c4ccccc4)o3)CC2)c1`, the activation is 6.92% (inactive). Then `Fc1cccc(-n2ncc3c2ncn2nc(-c4ccccc4Cl)nc32)c1`, with -0.538% (inactive); and `Cc1ccc(C)c(CN2CCC(CNC(=O)Nc3ccc(C)c(F)c3)CC2)c1`, with 26.2% (inactive); and `COc1ccccc1C(=O)Nc1c(C(=O)N(C)Cc2ccccc2)sc2nc(C)c(Cl)c(C)c12`, with 1.11% (inactive). For the compound `Cc1ccc(C(C)(C)C)c(OCCCCN2CCCC2)c1`, the activation is 8.62% (inactive). On to `COc1ccc(S(=O)(=O)NCc2cccn2Cc2cccc(C)c2)cc1Cl`, for which the activation is 33.8% (active). For the compound `COc1cccc(C(=O)NNC(=O)/C=C/c2ccccc2)c1`, the activation was 1.13% (inactive). In the case of `Cc1cc(C)c(NC(=O)C[N+](C)(C)CC(O)COc2cccc3ccccc23)c(C)c1` (centres undefined), the activation is 62.2% (active).

Consider `O=C(COc1ccccc1)OCc1cc(=O)n2nc(-c3cccs3)sc2n1`, for which the activation was 3.1% (inactive). Then `COc1ccc(OC)c(NC(=O)CSC2=Nc3ccccc3C3=NC(CC(=O)NCCc4ccccc4)C(=O)N23)c1` (centres undefined), with 1.84% (inactive); and `CCc1ccc(NC(=O)Cn2c(=O)n(CCC(=O)NCc3ccc4c(c3)OCO4)c(=O)c3ccccc32)cc1`, with -0.957% (inactive).

Turning to `COc1ccc(CNC(=O)c2ccc(NC(=O)N3CC4CCCN4c4ccccc43)cc2)cc1` (centres undefined), the activation is 0.101% (inactive). `COCCNc1nc(N)c([N+](=O)[O-])c(N2CCCCCC2)n1`: the activation was 2.99% (inactive). As to `COc1cc(NC(=O)c2cc3ccc4cccnc4c3[nH]2)cc(OC)c1OC`, the activation was -0.0279% (inactive).

As to `Cn1nnnc1SCCCNCc1cccc(OCc2ccc(Cl)cc2)c1`, the activation was 74.4% (active). As to `O=C(/C=C/c1ccc(F)cc1)NC(=S)NNC(=O)c1cccnc1`, the activation was 1.33% (inactive). Then `O=C(NCCc1ccc(Cl)cc1)c1ccc2c(c1)N(Cc1ccc(F)cc1)C(=O)CS2`, with -1.03% (inactive); and `CC1CN(C(=S)Nc2ccc(Br)cc2Cl)CC(C)O1` (centres undefined), with -0.955% (inactive). Then `O=C(CSc1nc2c(c(=O)[nH]1)CN(Cc1ccc(F)cc1)CC2)Nc1ccccc1Cl`, with 3.05% (inactive); and `COc1ccc(C(=O)Nc2onc3c2CCCC3)cc1`, with -1.07% (inactive). In the case of `Cc1ccc(OCC(=O)Nc2ccc(OCc3cc(=O)n4c(C)csc4n3)cc2)cc1C`, the activation was 5.64% (inactive). On to `CCCOc1ccc(-c2cccc(NS(=O)(=O)c3ccccc3)c2)nn1`, for which the activation was -0.134% (inactive). Turning to `Cc1csc2nc(COC(=O)c3ccccc3NC(=O)c3ccccc3Cl)cc(=O)n12`, the activation was 3.01% (inactive).

The record behind these values is PubChem BioAssay AID504660 (National Center for Advancing Translational Sciences (NCATS), 2011).
